# This is part of a sample that, as a whole, favours compounds with a hit. Of some 83,000 tested, about 20% had one in any assay.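 Note: values are percent growth. 100 is the growth of untreated cells, values between 100 and 0 indicate rising inhibition; between -100 and 0 indicates cell death.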 Values without a mark were called inactive. Activity calls are given as the source filed them. The calls were made as follows: active = growth percent below 10; inactive = the rest.
# System: SNB-19 CNS
# Experiment: NCI-60 one-dose screen, 48 h (100 = growth as untreated, 0 = no growth, -100 = all killed)
# Details: 10 µM unless noted
row,Structure (SMILES),growth
1,C#C[C@]1(O)CC[C@H]2[C@@H]3CC=C4c5sc(Nc6cc(C)cc(C)c6)nc5CC[C@]4(C)[C@H]3CC[C@@]21C,14.8%
2,CCCC[n+]1ccc(SCC(=O)n2ccc3ccccc32)c2ccccc21,97.4%
3,CC(C)(C)c1cc(NC(=O)Nc2ccc(-c3cn4c5c(sc4n3)CCc3cn(CCCN4CCCCC4)cc3-5)cc2)no1,-83.5% (active)
4,CCCCCCNC(=O)Oc1ccc(/C(=C(/C)c2ccc(OC)cc2)c2ccc(OCCN3CCCCCC3)cc2)cc1,39.2%
5,Cn1cc(-c2cc3ncnc(Nc4ccc(CC(=O)Nc5nc(C(C)(C)C)cs5)cc4)c3s2)cn1,94.5%
6,O=C(CCCCCC/C=C\c1csc(Br)n1)NO,97%
7,COc1ccc(C(=O)c2c(N)c(C#N)cn2-c2ccc(Cl)cc2Cl)cc1,93.1%
8,Cc1ccc2c(n1)C(=O)C(Cl)=C(Nc1cccc(C(F)(F)F)c1)C2=O,101%
9,O=C1[C@H]2Cc3c([nH]c4ccccc34)[C@H](c3ccc(Cl)cc3)N2C(=O)CN1C1CCN(CC2CCCCC2)CC1,76%
10,COc1ccc(/C=N/NC(=O)c2c(N)nn(C)c2Nc2ccccc2)cc1,36.8%
11,Fc1ccc2nc(-c3cnn4cccnc34)sc2c1,82.1%
12,O=C(/C=C/c1cccc(F)c1)c1cccc(OCCCCOc2cccc(C(=O)/C=C/c3cccc(F)c3)c2)c1,94%
13,O=C(COc1ccc(/C=C2\C(=O)Nc3ccc(Cl)cc32)cc1)Nc1ccc(Cl)cc1,78.2%

# Source: PubChem BioAssay (NCI)
